What all share (experiment): NCI-60 one-dose screen, 48 h (100 = growth as untreated, 0 = no growth, -100 = all killed)
What all share (settings): 10 µM unless noted

Assay [1] has as its system T-47D breast.
The subject of assay [2] is BT-549 breast.
Assay [3] relates to MDA-MB-435 melanoma.
Assay [4] has as its system SW-620 colon.
For assay [5], the system named is MCF7 breast.
The test system of assay [6] is HCT-116 colon.
The test system of assay [7] is HCC-2998 colon.
For assay [8], the system named is KM12 colon.

About 83,000 compounds went through this panel and 20% of them were active in at least one assay; those are over-represented in the sample as a whole.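 Assay: single dose, 48 h. Readout: percent growth (0 = no net growth; negative = cell death). Active: <10.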 A number with no mark means an inactive call. The source made the active and inactive calls.

Consider `CCCCCCCCCc1ccc(OC(C)=O)cc1`, for which the growth is 108% in assay [1]; 112% in assay [2]; 109% in assay [3]; 102% in assay [4]; 102% in assay [5]; 110% in assay [6]. Also, the growth in assay [7] was 113%; in assay [8], 106%.
For `N#C/C(=C\c1ccc(C#N)cc1)C(=O)c1ccccc1`, the growth was 65.4% in assay [1]; 112% in assay [2]; 107% in assay [3]; 109% in assay [4]; 97.5% in assay [5]; 97.8% in assay [6]. Also, the growth in assay [7] is 104%; in assay [8], 107%.
As for `O=C(NCCc1ccccc1)/C(=C\c1ccc(Cl)cc1Cl)NC(=O)c1ccccc1`, the growth in assay [1] is 98.1%; in assay [2], 104%; in assay [3] it was 96.6%; in assay [4], 95.7%; in assay [5], 91.9%; in assay [6] it was 99.7%. For the same compound, the growth in assay [7] is 113%; in assay [8], 93.4%.
As for `Nc1nc(Cl)cc(Cl)n1`, the growth in assay [1] is 82%; in assay [2], 102%; in assay [3], 111%; in assay [4] it was 109%; in assay [5] it was 90.3%; in assay [6], 90.1%. The growth was 114% in assay [7] and 106% in assay [8].
Take `CCc1ccccc1C(=O)N(CC)CC`: the growth in assay [1] is 92.8%; in assay [2], 102%; in assay [3] it was 104%; in assay [4] it was 105%; in assay [5] it was 91%; in assay [6], 92.9%. Further, the growth in assay [7] was 104%; in assay [8] it was 103%.
In the case of `Cc1[nH]c(=S)[nH]c(=O)c1C`, the growth was 115% in assay [1]; 99.7% in assay [2]; 105% in assay [3]; 109% in assay [4]; 101% in assay [5]; 110% in assay [6]. Moreover, the growth was 103% in assay [7] and 108% in assay [8].
In the case of `CCCC(=O)c1cccs1`, the growth in assay [1] is 86.6%; in assay [2], 101%; in assay [3] it was 104%; in assay [4], 101%; in assay [5] it was 94.3%; in assay [6], 100%. The growth was 99.8% in assay [7] and 105% in assay [8].
Turning to `C[n+]1cc2cc3c(cc2c2ccccc21)OCO3`, the growth is 39.8% in assay [1]; 20% in assay [2]; 64.9% in assay [3]; 56.5% in assay [4]; 24.5% in assay [5]; 40.3% in assay [6]. Also, the growth in assay [7] was 54.7%; in assay [8], 12.9%.
For the compound `COc1ccc(Nc2cc(Cl)ccc2C(=O)O)cn1`, the growth in assay [1] was 110%; in assay [2] it was 122%; in assay [3], 122%; in assay [4], 103%; in assay [5], 98.4%; in assay [6], 102%. Also, the growth was 110% in assay [7] and 99.2% in assay [8].
`Cc1cc(C(=O)NN)c(C#N)c(=O)[nH]1`: the growth in assay [1] is 96.3%; in assay [2], 109%; in assay [3] it was 119%; in assay [4] it was 102%; in assay [5], 93%; in assay [6], 100%. Besides, the figures for the growth in assay [7] and in assay [8] were 112% and 122%, respectively.
In the case of `COc1ccc(C)cc1NC(=O)SC(C)C`, the growth is 89.7% [100 µM] in assay [1]; 101% [100 µM] in assay [2]; 101% [100 µM] in assay [3]; 99.8% [100 µM] in assay [4]; 87% [100 µM] in assay [5]; 104% [100 µM] in assay [6]. In addition, the growth was 98.5% [100 µM] in assay [7] and 101% [100 µM] in assay [8].
For `OC1Cc2ccccc2C1`, the growth is 102% in assay [1]; 97.4% in assay [2]; 102% in assay [3]; 96.7% in assay [4]; 86.2% in assay [5]; 97.9% in assay [6]. The growth was 94.8% in assay [7] and 98.5% in assay [8].
Regarding `CC(=O)Nc1ncc(S(=O)(=O)c2ccc([N+](=O)[O-])cc2)s1`, the growth in assay [1] is 91.4%; in assay [2], 108%; in assay [3], 111%; in assay [4], 101%; in assay [5], 105%; in assay [6] it was 98.9%. Moreover, the growth was 128% in assay [7] and 116% in assay [8].
`CC1(C)OC2C(CO)OC(n3ccc(=O)[nH]c3=O)C2O1` (centres undefined): the growth in assay [1] was 89.4%; in assay [2], 104%; in assay [3] it was 101%; in assay [4] it was 96.3%; in assay [5] it was 97.7%; in assay [6], 98.2%. In addition, the growth in assay [7] and in assay [8] was 102% in each case.
Turning to `CCCCCCCCCCCCCCCCCCSC(=N)N`, the growth in assay [1] was 90%; in assay [2], 104%; in assay [3], 84.7%; in assay [4], 46.3%; in assay [5], 51.7%; in assay [6] it was 66.6%. Besides, the growth in assay [7] is 45.2%; in assay [8], 64.5%.
With `COc1cc(CC#N)c([N+](=O)[O-])cc1OC`, the growth in assay [1] is 105%; in assay [2] it was 105%; in assay [3], 111%; in assay [4], 119%; in assay [5], 102%; in assay [6], 93.5%. For the same compound, the results for the growth in assay [7] and in assay [8] were 108% and 104%, respectively.
For `S=CN1CCCCC1`, the growth in assay [1] was 103%; in assay [2] it was 105%; in assay [3], 103%; in assay [4], 105%; in assay [5], 96.3%; in assay [6] it was 102%. The growth in assay [7] was 103%; in assay [8] it was 98.8%.
Take `CC(=O)NNC(=S)N/C=C/c1c(C)ccc([N+](=O)[O-])c1[N+](=O)[O-]`: the growth in assay [1] was 110%; in assay [2], 99.9%; in assay [3] it was 100%; in assay [4] it was 110%; in assay [5], 96.2%; in assay [6], 89.9%. Further, the growth in assay [7] was 107%; in assay [8] it was 97.2%.
Regarding `C=CCC(O)C=C` (centres undefined), the growth is 95.6% in assay [1]; 104% in assay [2]; 111% in assay [3]; 104% in assay [4]; 98.2% in assay [5]; 105% in assay [6]. The growth in assay [7] was 113%; in assay [8], 102%.
Regarding `CN1CCCN(C(c2ccccc2)c2ccc(Br)cc2)CC1` (centres undefined), the growth is 103% in assay [1]; 63.3% in assay [2]; -29.3% (active) in assay [3]; 49.6% in assay [4]; 37.5% in assay [5]; 21.4% in assay [6]. For the same compound, the results for the growth in assay [7] and in assay [8] were 95.9% and 63.9%, respectively.
Consider `Cc1c(Cl)cccc1N=C=S`, for which the growth in assay [1] was 107%; in assay [2], 87.9%; in assay [3] it was 106%; in assay [4], 114%; in assay [5], 97.5%; in assay [6], 95.2%. For the same compound, the values for the growth in assay [7] and in assay [8] were 92.9% and 108%, respectively.
As to `CCOC(=O)C(=O)CC(=O)c1ccccc1`, the growth in assay [1] was 105%; in assay [2] it was 109%; in assay [3] it was 106%; in assay [4] it was 98.4%; in assay [5], 96.7%; in assay [6], 97.9%. Moreover, the growth was 101% in assay [7] and 96.3% in assay [8].
For `CN(C)c1ccc2nc3ccc(=[N+](C)C)cc-3oc2c1`, the growth is 14.4% in assay [1]; 63.2% in assay [2]; 55.1% in assay [3]; 9.01% (active) in assay [4]; -30.4% (active) in assay [5]; 6.48% (active) in assay [6]. Moreover, the growth in assay [7] is 43.3%; in assay [8], 35.1%.

For the origin of these results see PubChem BioAssay (NCI).
